Reference: PubChem BioAssay AID463173 (ICCB-Longwood Screening Facility, Harvard Medical School, 2010)
Hit rate of the full screen: of about 52,000 compounds, about 4,300 (8.3%) were called active. This excerpt belongs to a sample that is enriched for actives. Unmarked numbers belong to inactive results. Cut-off read from the data, not from the text of the source: active = survival mostly below about 52% (no sharp cut-off); inactive = mostly above about 56%.

system: DeltatarO mutant; assay: growth inhibition of S. aureus wild type versus tarO mutant, primary screen, teichoic acid synthesis inhibitors, RN4220, OD600 (AID 463173); settings: OD600, 18 h, hits give low values, screened at 18.75 µg/mL (by protocol)

Structure (SMILES)	survival
CCOC(=O)c1c(C)[nH]c(C)c1S(=O)(=O)N1CCCC(C(=O)NCc2cccc(C)c2)C1 (stereo unspecified)	88%
O=C(CCSCc1cnn(-c2ccccc2)c1-n1cccc1)NCc1ccccc1F	61%
Cc1cc(C)cc(-n2ccnc2SCC(=O)Nc2nc3ccccc3s2)c1	71%
COc1ccc(N(C)C(=O)c2cn(C)c(=O)c3cc(OC)c(OC)cc23)cc1	177%
COc1ccccc1Cn1ccn(CC(=O)Nc2c(C)cc(C)cc2C)c(=O)c1=O	41% (active)
COC(=O)C(C)Sc1cc(C)c2ccccc2n1 (stereo unspecified)	76%
CCOC(=O)c1cc(=O)n2[nH]c(-c3ccc(Br)cc3)cc2n1	93%
Cc1ccc(-n2nc(CO)c(C(=O)NCc3cccs3)n2)cc1C	39% (active)
Cc1ccc(CNC(=O)c2sc3nc(-c4ccccc4)cn3c2C)cc1	123%
Cc1ccc(NC(=O)CCSc2nc(-c3ccco3)cc(C(F)(F)F)n2)cc1F	48%
CCOCCc1nn2c(=O)cc(COC(=O)c3ccc4c(c3)OCO4)nc2s1	128%
O=C(NCc1ccc(F)cc1Cl)c1cc(=O)[nH]c2ccc(S(=O)(=O)N3CCCCC3)cc12	102%
CCOc1cccc2cc(-c3nc4sc(C(=O)Nc5ccc(C)cc5)c(C)c4c(=O)[nH]3)c(=O)oc12	51%
CC(C)(C)OC(=O)N1CC=C2C(C1)C(c1cccc(F)c1)C(C#N)=C(N)C2(C#N)C#N (stereo unspecified)	79%
COc1ccc(C)c2sc(N3CCN(C(=O)c4ccco4)CC3)nc12	17% (active)
CC1=Nc2cc(C(=O)NCCc3ccc(Cl)cc3)ccc2Sc2ccc(C)cc21	56%
COc1ccc2c(c1)c1c(c(=O)n(Cc3ccccc3)c(=O)n1Cc1ccccc1)n2C	-1% (active)
COc1ccc(-c2cn3c(n2)sc2cc(C(=O)NCc4ccccc4)ccc23)cc1	63%
CCC12CN3CC(C)(CN(C1)C3c1ccc(O)cc1O)C2=O (stereo unspecified)	78%
Cc1cc(F)ccc1NC(=O)c1sc2nc(-c3cccs3)ccc2c1N	45% (active)
CCCCCNC(=O)c1cc2c(=O)n3ccccc3nc2n1C	54%
Cc1ccc(C)c(NC(=O)CN2C(=O)c3cccnc3Oc3ccc(C)cc32)c1	80%
Cc1noc(C)c1S(=O)(=O)N(CC(=O)Nc1ccc(C(F)(F)F)cc1)c1ccc(C(C)C)cc1	55%
CCOc1ccc(NC(=O)C2CCC(N3C(=O)C4CC=CCC4C3=O)CC2)cc1 (stereo unspecified)	77%
Cc1ccc(-c2nc3ccccn3c2Nc2ccccc2C)s1	21% (active)
O=C1CC(N2CCC(c3nc4ccccc4[nH]3)CC2)C(=O)N1 (stereo unspecified)	84%
